Screening results: PubChem, National Center for Advancing Translational Sciences (NCATS)
Sm TGR block: S. mansoni TGR enzyme inhibition | Q962Y6 | 360,000 compounds, 3% hits | purified TGR, DTNB reduction, TNB absorbance 405 nm | Potency, µM (top dose mostly 114 µM), most hits filed as inhibitors | AID 485364; further: nearly all actives have a fitted effect of over 60% in size
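Kinetic colorimetric format: TGR-catalysed, NADPH-driven DTNB reduction monitored via TNB absorbance. Enzyme dispensed at 20 nM; compound exposure 15 min at room temperature before reaction start.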
CHX counter: affects cycloheximide protein synthesis inhibition readout, counter-screen. 300,000 compounds, 12% hits. max response, %. cell reporter, cycloheximide protein synthesis inhibition counterscreen; in the data active means max response mostly above about 13%, no sharp cut-off; inactive means mostly below about 14%; further: read at 38.3 µM for the half of the compounds with a filed dose
Shiga toxin inh: inhibitors of Shiga toxin in Vero cells; Vero cells, Shiga toxin protein synthesis inhibition reporter; inhibition, % at 38.7 µM; 290,000 compounds, 9.2% hits; AID 2315; in the data active means inhibition mostly above about 28%, no sharp cut-off; inactive means mostly below about 43%
Pf growth 96h: P. falciparum growth inhibition at 96 hour, primary screen for plastid delayed-death inhibitors; Potency, µM (highest dose often 28.7 µM), hits mostly inhibitors; 320,000 compounds, 6.9% hits; P. falciparum luciferase reporter growth, 96 h
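Cell-based qHTS: luciferase-tagged P. falciparum in erythrocytes (2% hematocrit, 0.05% parasitemia final) incubated with compounds for 96 hours, 37 C, 5% CO2; luciferase detection reagent then added and luminescence measured.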
NS1 function inh: influenza NS1 inhibition | Potency, µM (doses to about 46.1 µM) | AID 2326 | 270,000 compounds, 0.4% hits; calls by dose curve; further: actives are rising curves; nearly all actives have a fitted effect of over 50% in size
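Growth recovery, yeast-based: influenza A NS1 expressed in S. cerevisiae causes slow growth, and suppressors are detected by OD600. The parent strain without NS1 is used as positive control.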
Pf growth 48h: inhibits P. falciparum growth in the first generation, 48 h; P. falciparum luciferase growth in erythrocytes, 48 h; Potency, µM (top dose mostly 28.7 µM), usual class: inhibitors; 310,000 compounds, 5.9% hits; AID 504832
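First compound was added to culture medium, then infected red cells at 0.1% parasitemia and 2% hematocrit (final). After incubation at 37 C under 5% CO2, luciferase detection reagent was dispensed and light output recorded.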
Numbers stand for hits; . = inactive; ? = inconclusive; / = not tested or not shown. Sampled rows, rich in hits. Any-hit rate of the full collection: about 21%. Unless noted, the call rests on the fitted dose curve; in most records, active means well fitted curve in the direction sought with a large enough effect; inconclusive means small, poorly fitted or top-dose-only effect, or another doubt; inactive means no such curve, though single readings can be large; an effect the other way counts as inactive or inconclusive.

SMILES	Sm TGR block	CHX counter	Shiga toxin inh	Pf growth 96h	NS1 function inh	Pf growth 48h
Cc1oc2cc3oc(=O)c(CCC(=O)N[C@H](C(=O)O)C(C)C)c(C)c3cc2c1C	.	.	.	.	.	.
COc1cccc(C(=O)NC2CCN(C(=O)N3c4ccccc4Sc4ccccc43)CC2)c1	.	.	.	5.22µM	.	8.28µM
O=C1CC(c2nc(-c3ccccc3)no2)CN1c1ccc2c(c1)OCCO2 (centres undefined)	.	/	/	/	/	/
Cc1cc(C)nc(NS(=O)(=O)c2ccc(NC(=S)NC(=O)c3ccco3)cc2)n1	14.1µM	.	.	.	.	.
O=C(Nc1cccc2cccnc12)c1cccs1	/	37	.	/	/	/
Cc1ccc(S(=O)(=O)N2CCC(C(=O)NNC(=O)c3ccccc3)CC2)cc1	.	.	.	.	/	.
CCOC(=O)c1c(NC(=O)C(C)N2CCN(C(=O)c3ccco3)CC2)sc2c1CCCC2 (centres undefined)	.	19	.	?	.	/
O=C(NC(=S)Nc1ccc(N2CCOCC2)cc1)c1cccc([N+](=O)[O-])c1	40µM	.	.	.	.	.
Cc1[nH]n(-c2ccccc2)c(=O)c1C1(C(F)(F)F)C(=O)N(c2ccc(F)cc2)C2=C1C(=O)CC(C)(C)C2 (centres undefined)	.	.	.	/	.	?
CCn1cc(C(=O)NCc2ccccn2)c(=O)c2cc(F)c(N3CCN(C)CC3)cc21	.	.	.	.	.	.
COc1ccc(S(N)(=O)=O)cc1C(N)=O	.	.	.	.	.	.
COc1ccccc1NC(=O)C(=O)NCC1COc2ccccc2O1 (centres undefined)	.	23.4	.	.	.	.
CC(Nc1cc(N2CCOCC2)ccc1[N+](=O)[O-])c1ccccc1 (centres undefined)	.	.	.	.	.	?
COc1ccc(OC)c(CN2CCN(CCc3ccccc3)C(CCO)C2)c1 (centres undefined)	.	.	.	13.1µM	.	.
CC1(C)O[C@@H]2C[C@H]3[C@@H]4CCC5=CC(=O)CC[C@]5(C)[C@@]4(F)[C@@H](O)C[C@]3(C)[C@]2(C(=O)CCl)O1	.	/	/	3.3µM	/	2.6µM
Cc1cc(N2CCN(C)CC2)nc2ccc(NC(=O)c3ccc(C(C)(C)C)cc3)cc12	.	/	/	/	/	/
O=C(NNC(=O)c1cc2ccccc2cc1O)c1cccs1	.	45	109	.	.	/
COc1cc(Cl)cc2c1Sc1ccccc1/C2=C/CCN(C)C	18µM	.	.	?	.	12µM
Cc1occc1C(=O)NC(C)C1CCCO1 (centres undefined)	22µM	.	.	/	.	.
O=C(COC(=O)CNC(=O)c1ccccc1F)Nc1cccc(S(=O)(=O)N2CCCCCC2)c1	.	.	.	.	.	.
COc1ccc(C(=O)NCc2nnc(SCC(=O)Nc3cc(Cl)ccc3OC)o2)cc1	.	.	.	.	.	.
COc1ccc(C2(c3ccc(OC)cc3)NC(=O)N(CC(=O)NCC(C)c3ccccc3)C2=O)cc1 (centres undefined)	.	/	/	12µM	/	12µM
Cc1cccc(-n2nc([N+](=O)[O-])c(=NCc3cccnc3)n2O)c1	.	.	.	?	.	?
CCOc1ccc(-c2ccc(SCC(=O)NCC3CCCO3)nn2)cc1 (centres undefined)	.	36.8	.	.	/	.
Brc1ccccc1OCCCCCN1CCOCC1	.	29.5	134.6	.	/	.
SMILES	Sm TGR block	CHX counter	Shiga toxin inh	Pf growth 96h	NS1 function inh	Pf growth 48h
CCCCCSc1nc2sc3c(c2c(=O)n1-c1ccccc1)CCN(C(C)=O)C3	.	/	/	/	/	/
O=C(CCN1N=C(c2ccccc2)CCC1=O)NCC1CCCO1 (centres undefined)	.	.	.	3.7µM	.	.
CCOC(=O)C(NCc1ccc(OC)cc1)(NC(C)=O)C(F)(F)F (centres undefined)	.	.	.	?	.	.
Cc1noc(C)c1C(=O)Nc1ccc2ccccc2c1	.	21	.	?	.	.
Cc1oc(-c2cccc(F)c2)nc1CN1CCCCC1CCn1cccn1 (centres undefined)	.	.	.	.	.	13.1µM
Cc1cc(C(C)(C)C)c(O)c(C(C)(C)C)c1	.	.	.	.	.	.
c1ccc(C2(c3ccccc3)CC2C2=NCCN2)cc1 (centres undefined)	/	/	/	13µM	/	?
C/C(=N/Nc1ccc([N+](=O)[O-])cc1)c1c[nH]c2ccccc12	.	27.3	33.7	?	.	.
Cc1cccc(Nc2nc(-c3c(C)nc4ccccn34)cs2)c1	.	.	.	?	.	?
O=C(Nc1cccc([N+](=O)[O-])c1)Nc1ccc2c(c1)OCCO2	/	33.3	.	.	.	.
Cc1csc2c(=O)sc(NC(=O)c3ccco3)nc12	.	.	.	.	.	.
Cc1nc(NC(=O)c2c(-c3ccccc3)c(-c3ccccc3)nn(C)c2=O)sc1C	.	/	/	/	/	/
